The record followed here is PubChem BioAssay (NCI).

Test systems include NCI-H23 lung; NCI-H226 lung; NCI-H322M lung; HOP-62 NSCLC; NCI-H460 lung; HOP-92 NSCLC; NCI-H522 lung; A549/ATCC NSCLC; 786-0 renal; COLO 205 colon; DU-145 prostate; K-562 leukemia; MALME-3M melanoma; MDA-MB-231 breast; RXF 393 renal; SF-268 CNS; SF-539 CNS; UACC-257 melanoma; M14 melanoma; SF-295 CNS.
Holding throughout (assay): NCI-60 one-dose screen, 48 h (100 = growth as untreated, 0 = no growth, -100 = all killed)
Common to all, as to settings: 10 µM unless noted

The panel holds about 83,000 compounds, 20% with a hit somewhere; the sample as a whole holds those more often.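 The endpoint reported here, percent growth, reads 100 for growth as untreated, 0 for no net growth and -100 for all cells dead.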 Values without a mark were called inactive. Activity calls are given as the source filed them. The calls were made as follows: active = growth percent below 10; inactive = the rest.

Regarding `O=c1c(CNc2ccc(S(=O)(=O)Nc3ncccn3)cc2)coc2ccccc12`, the growth is 102% with NCI-H23 lung; 103% in the assay with NCI-H226 lung; 97.1% in the assay on NCI-H322M lung; 93% in the assay with HOP-62 NSCLC; 105% with NCI-H460 lung; 102% with HOP-92 NSCLC. In addition, the growth is 89.7% in the assay on NCI-H522 lung; 93.5% with A549/ATCC NSCLC; 102% in the assay with 786-0 renal; 105% in the assay on COLO 205 colon; 108% with DU-145 prostate; 100% in the assay with K-562 leukemia. The growth in the assay on MALME-3M melanoma is 94%; in the assay with MDA-MB-231 breast, 99.9%; with RXF 393 renal, 103%; in the assay on SF-268 CNS, 108%; in the assay on SF-539 CNS, 95.2%; with UACC-257 melanoma, 108%. Besides, the growth with M14 melanoma was 99.2%.

Take `O=C1c2ccccc2C(=Cc2ccccc2)c2ccccc21`: the growth in the assay on NCI-H23 lung was 2.92% (active); in the assay with NCI-H226 lung it was 38.7%; with NCI-H322M lung it was 66.8%; with HOP-62 NSCLC, 21.3%; in the assay with NCI-H460 lung it was -6.75% (active); in the assay on HOP-92 NSCLC, 51.7%. Also, the growth was -25.4% (active) in the assay on NCI-H522 lung; 19.8% with A549/ATCC NSCLC; -15.9% (active) with 786-0 renal; -21.1% (active) in the assay on COLO 205 colon; -21.3% (active) in the assay with DU-145 prostate; 8.16% (active) in the assay with K-562 leukemia. For the same compound, the growth is 41.6% in the assay with MALME-3M melanoma; -20.7% (active) in the assay with MDA-MB-231 breast; -1.26% (active) in the assay with RXF 393 renal; 10.6% in the assay with SF-268 CNS; -26.2% (active) in the assay on SF-539 CNS; 15.7% in the assay on UACC-257 melanoma. For the same compound, the growth with M14 melanoma was -20.5% (active).

In the case of `c1ccc2[nH]c(-c3cc(-c4ccc5c(c4)OCO5)n[nH]3)nc2c1`, the growth in the assay with NCI-H23 lung is 68.8%; with NCI-H226 lung, 70.7%; in the assay on NCI-H322M lung, 67.1%; in the assay with HOP-62 NSCLC it was 62.6%; in the assay on NCI-H460 lung it was 46.4%; in the assay on HOP-92 NSCLC it was 119%. For the same compound, the growth in the assay with NCI-H522 lung was 32.9%; with A549/ATCC NSCLC, 58.8%; in the assay with 786-0 renal, 55.7%; in the assay with COLO 205 colon, 70.3%; in the assay with DU-145 prostate, 69.1%; with K-562 leukemia, 36.3%. Besides, the growth is 38.2% in the assay with MALME-3M melanoma; 65% in the assay on MDA-MB-231 breast; 59.6% in the assay with RXF 393 renal; 70.5% with SF-268 CNS; 52.4% with SF-539 CNS; 66.4% with UACC-257 melanoma. For the same compound, the growth in the assay with M14 melanoma was 45.8%.

For `C#Cc1cc2c(N)c(C(=O)c3cc(OC)c(OC)c(OC)c3)[nH]c2cc1OC`, the growth with NCI-H23 lung is 43.1%; in the assay on NCI-H226 lung, 50%; with NCI-H322M lung, 43.2%; in the assay on HOP-62 NSCLC, 24.4%; in the assay on NCI-H460 lung, 15.6%; in the assay with HOP-92 NSCLC, -4.39% (active). Further, the growth is -4.05% (active) in the assay with NCI-H522 lung; 45.4% in the assay with A549/ATCC NSCLC; 46.8% in the assay on 786-0 renal; -16.3% (active) with COLO 205 colon; 19% in the assay on DU-145 prostate; 13.4% with K-562 leukemia. In addition, the growth with MALME-3M melanoma is 25.7%; in the assay with MDA-MB-231 breast it was 49.2%; with RXF 393 renal, -5.3% (active); in the assay with SF-268 CNS it was 49.6%; in the assay with SF-539 CNS, -23.6% (active); in the assay on UACC-257 melanoma it was 70.5%. In addition, the growth in the assay with M14 melanoma was 19.9%.

With `CN(C)c1ccc(N=C2C=CC(=O)C=C2)cc1`, the growth in the assay with NCI-H23 lung is 84.5%; in the assay with NCI-H226 lung, 95.1%; in the assay with NCI-H322M lung, 75%; in the assay with HOP-62 NSCLC, 107%; with NCI-H460 lung it was 97.1%; with HOP-92 NSCLC it was 77.5%. The growth in the assay with NCI-H522 lung was 72%; in the assay with A549/ATCC NSCLC it was 102%; with 786-0 renal, 98.4%; with COLO 205 colon, 36.3%; with DU-145 prostate, 112%; in the assay on K-562 leukemia, 64.2%. For the same compound, the growth in the assay with MALME-3M melanoma is 85.8%; with MDA-MB-231 breast, 46.4%; with SF-268 CNS, 101%; in the assay on SF-295 CNS, 95.1%; in the assay with SF-539 CNS, 65%; in the assay on UACC-257 melanoma, 119%. Also, in the assay with M14 melanoma, the growth was 95.6%.

On to `COc1ccc(/C=C2\N=C(c3ccccc3)N(c3cc(OC)c(OC)cc3C(=O)N3N=C(C)CC3=O)C2=O)cc1`, for which the growth in the assay with NCI-H23 lung was 102%; with NCI-H226 lung, 90.1%; with NCI-H322M lung it was 118%; in the assay with HOP-62 NSCLC, 97%; in the assay on NCI-H460 lung, 94.4%; with HOP-92 NSCLC, 78.2%. Besides, the growth with NCI-H522 lung was 82.6%; with A549/ATCC NSCLC it was 104%; with 786-0 renal, 98.9%; in the assay with COLO 205 colon it was 112%; in the assay on DU-145 prostate, 95.2%; in the assay on K-562 leukemia, 81.5%. For the same compound, the growth in the assay with MALME-3M melanoma is 126%; with MDA-MB-231 breast, 87.4%; with RXF 393 renal it was 93.5%; with SF-268 CNS, 91.4%; with SF-539 CNS it was 94.6%; in the assay on UACC-257 melanoma it was 128%. Also, the growth with M14 melanoma was 97.9%.

With `CN(C)c1ccc(C(=O)c2ccc(N(C)C)c(N)c2)cc1N`, the growth was 40% with NCI-H23 lung; 75.6% in the assay on NCI-H226 lung; 49.3% in the assay with NCI-H322M lung; 53% in the assay with HOP-62 NSCLC; 13.5% in the assay with NCI-H460 lung; 91% with HOP-92 NSCLC. Further, the growth in the assay with NCI-H522 lung is 49.2%; with A549/ATCC NSCLC, 56%; in the assay with 786-0 renal, 42.4%; in the assay with COLO 205 colon, 21.3%; in the assay with DU-145 prostate it was 6.99% (active); in the assay on K-562 leukemia, 21.4%. In addition, the growth with MALME-3M melanoma was 34.2%; in the assay with MDA-MB-231 breast, 55.8%; in the assay on SF-268 CNS, 43.6%; with SF-295 CNS, 21.9%; in the assay on SF-539 CNS, 3.19% (active); with UACC-257 melanoma it was 77.3%. For the same compound, in the assay on M14 melanoma, the growth was 13%.
